{"source": "PubChem BioAssay", "note": "Calls of active or inactive are those of the source.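 How the source made its calls: active means compounds giving at least 50% inhibition in the cell-based MKP-3 phosphatase rescue imaging test; inactive means the rest.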"}
{"test_system": "not listed separately", "assay": "Primary imaging screen for DUSP6 inhibitors that restore phospho-Erk in transfected HeLa cells, chemical complementation (AID 609);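 on inhibition: phospho-Erk level distribution per well compared with pooled transfected vehicle control wells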", "conditions": "HeLa MKP-3 transfected, phospho-Erk imaging KS statistic; measured here: nuclear pErk red intensity z-score; at 10 µM; stronger effect = higher value; cells stimulated with TPA for 15 min"}
{"smiles": "N#CC1=C(SCc2ccccc2)NC2=C(C(=O)CCC2)C1c1ccc2c(c1)OCO2", "note": "(stereo not given)", "z-score": -1.35}
{"smiles": "CC(=O)C1=C(O)C(=O)N(c2cccc(C(=O)O)c2)C1c1ccccc1F", "note": "(stereo not given)", "z-score": 0.539}
{"smiles": "Cc1[nH]nc2cn[nH]c12", "z-score": 1.21}
{"smiles": "CCCCOc1ccc(CSC(CC(=O)O)C(=O)O)cc1", "note": "(stereo not given)", "z-score": 0.193}
{"smiles": "O=S(=O)(c1ccccc1)N1CCC(N2CCCCCC2)CC1", "z-score": 0.193}
{"smiles": "COc1cccc(C2/C(=C(\\O)c3ccc4c(c3)OCCO4)C(=O)C(=O)N2CCN(C)C)c1", "note": "(stereo not given)", "z-score": -0.387}
{"smiles": "CC1(C)CC(=O)C(C=NCC(O)c2ccccc2)=C(O)C1", "note": "(stereo not given)", "z-score": 0.572}
{"smiles": "Cc1ccccc1C(=O)c1ccc2c(c1)n(C)c(=O)n2C", "z-score": 1.32}
{"smiles": "COC(=O)C(NC(C)=O)(Nc1ccc(Br)cc1)C(=O)OC", "z-score": -1.04}
{"smiles": "CCOC(=O)CSc1nc(N)c(C#N)c(-c2ccc(OC)cc2)c1C#N", "z-score": 1.28}
{"smiles": "COc1cccc(/C(O)=C2/C(=O)C(=O)N(CCCN(C)C)C2c2cccc(Cl)c2)c1", "note": "(stereo not given)", "z-score": 0.354}
{"smiles": "O=C(O)CC(NCc1ccco1)C(=O)OCC1CCCO1", "note": "(stereo not given)", "z-score": -0.884}
{"smiles": "CNc1oc(-c2ccc(Cl)cc2)nc1C#N", "z-score": -0.6}
{"smiles": "O=C(O)CCCC(=O)Nc1ccn(-c2ccccc2)n1", "z-score": 0.525}
{"smiles": "CCOC(=O)C1=C(C)N=C2SC(C)C(=O)N2C1c1ccc(OC(C)=O)c(OC)c1", "note": "(stereo not given)", "z-score": 1.33}
{"smiles": "CCOc1cccc(-c2nn3c(-c4ccco4)nnc3s2)c1", "z-score": -0.496}
{"smiles": "COc1ccc(/C(O)=C2/C(=O)C(=O)N(c3ncccn3)C2c2ccc(OC)c(OC)c2)cc1", "note": "(stereo not given)", "z-score": 2.34}
{"smiles": "COc1cccc2c(=O)c(SC(F)(F)C(F)C(F)(F)F)c(C)[nH]c12", "note": "(stereo not given)", "z-score": -0.995}
{"smiles": "COc1ccccc1N(O)C1CC(=O)N(c2ccc(F)cc2)C1=O", "note": "(stereo not given)", "z-score": 0.452}
{"smiles": "CC1CN(C2CCN(S(=O)(=O)c3ccccc3)CC2)CC(C)O1", "note": "(stereo not given)", "z-score": -0.713}
{"smiles": "CC(C)OC(=O)c1nn2c(C(F)(F)F)cc(-c3ccc(Br)o3)nc2c1Br", "z-score": 1.66}
{"smiles": "O=S(=O)(c1ccc(Cl)cc1)N1CCC(N2CCCCCC2)CC1", "z-score": 0.26}
{"smiles": "CCCCNC(=O)N1CCOCCOCCN(C(=O)NCCCC)CCOCCOCC1", "z-score": 0.0473}
{"smiles": "C=CCc1c(C)c(C#N)c2nc3ccccc3n2c1N1CCN(C)CC1", "z-score": -1.36}
{"smiles": "COc1ccc(C2=Nn3c(nnc3-c3ccccn3)SC2)cc1", "z-score": -0.686}
{"smiles": "COC(=O)c1nn2c(C(F)(F)F)cc(-c3ccc(Br)o3)nc2c1Br", "z-score": 2.56}
{"smiles": "Cc1cc(C)nc(N(C#N)CC(=O)N(c2ccccc2)C(C)C)n1", "z-score": 2.33}
{"smiles": "CC1(C)CC(N(Cc2ccco2)C(=O)Cc2ccccc2)CCO1", "note": "(stereo not given)", "z-score": -0.796}
{"smiles": "O=C(c1ccc(=O)oc1)N1CCOCC1", "z-score": 0.718}
{"smiles": "CCOC(=O)C1CCCN(c2nc3ccccc3nc2C(C#N)C(=O)OCCOC)C1", "note": "(stereo not given)", "z-score": -0.983}
{"smiles": "COC(=O)CSc1nc(N)c2c3c(sc2n1)CCCC3", "z-score": 1.1}
{"smiles": "Cc1c(C(Nc2ccccn2)c2ccccc2)c(=O)n(-c2ccccc2)n1C", "note": "(stereo not given)", "z-score": 1.12}
{"smiles": "CSc1nc(N)nc(SCC(=O)OC(C)C)c1C#N", "z-score": -1.26}
{"smiles": "CCOC(=O)c1c(CNCCN(CC)CC)n(C)c2cc(Br)c(OC)cc12", "z-score": -0.0858}
{"smiles": "COc1ccc(/C(O)=C2/C(=O)C(=O)N(CCCN(C)C)C2c2ccccc2)cc1OC", "note": "(stereo not given)", "z-score": 0.0495}
{"smiles": "Nc1nnc(CSc2ccc(Cl)cc2)s1", "z-score": -0.139}
{"smiles": "Fc1ccc2[nH]c3c(N4CCN(C5CCCCC5)CC4)ncnc3c2c1", "z-score": 1.42}
{"smiles": "COC(=O)C(NC(C)=O)(Nc1ccccc1)C(=O)OC", "z-score": -0.855}
{"smiles": "CN(C)C/C(Cl)=C(\\Cl)c1ccccc1", "z-score": 0.439}
{"smiles": "Cc1[nH]c2ccc3c(ncn3CCC#N)c2c1C", "z-score": 0.974}
{"molecular_target": "Dual specificity protein phosphatase 6 (Homo sapiens) (UniProt Q16828)", "sequence (Q16828 whole entry, looked up)": "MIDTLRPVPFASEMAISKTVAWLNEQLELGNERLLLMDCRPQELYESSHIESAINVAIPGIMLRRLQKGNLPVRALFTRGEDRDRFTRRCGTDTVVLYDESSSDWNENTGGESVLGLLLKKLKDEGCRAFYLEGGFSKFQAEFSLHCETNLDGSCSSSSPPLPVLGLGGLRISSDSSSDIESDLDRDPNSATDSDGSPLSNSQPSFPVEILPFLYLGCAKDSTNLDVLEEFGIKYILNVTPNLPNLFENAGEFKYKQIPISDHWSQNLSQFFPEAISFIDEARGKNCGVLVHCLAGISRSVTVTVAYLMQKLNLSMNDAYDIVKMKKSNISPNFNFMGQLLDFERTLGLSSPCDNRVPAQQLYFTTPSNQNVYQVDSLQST", "assay": "Primary imaging screen for DUSP6 inhibitors that restore phospho-Erk in transfected HeLa cells, chemical complementation (AID 609);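 on inhibition: phospho-Erk level distribution per well compared with pooled transfected vehicle control wells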", "conditions": "HeLa MKP-3 transfected, phospho-Erk imaging KS statistic; at 10 µM; stronger effect = higher value; cells stimulated with TPA for 15 min"}
{"smiles": "N#CC1=C(SCc2ccccc2)NC2=C(C(=O)CCC2)C1c1ccc2c(c1)OCO2", "note": "(stereo not given)", "inhibition": "-4.27% (inactive)"}
{"smiles": "CC(=O)C1=C(O)C(=O)N(c2cccc(C(=O)O)c2)C1c1ccccc1F", "note": "(stereo not given)", "inhibition": "-9.66% (inactive)"}
{"smiles": "Cc1[nH]nc2cn[nH]c12", "inhibition": "-5.89% (inactive)"}
{"smiles": "CCCCOc1ccc(CSC(CC(=O)O)C(=O)O)cc1", "note": "(stereo not given)", "inhibition": "3.5% (inactive)"}
{"smiles": "O=S(=O)(c1ccccc1)N1CCC(N2CCCCCC2)CC1", "inhibition": "-8.95% (inactive)"}
{"smiles": "COc1cccc(C2/C(=C(\\O)c3ccc4c(c3)OCCO4)C(=O)C(=O)N2CCN(C)C)c1", "note": "(stereo not given)", "inhibition": "17.5% (inactive)"}
{"smiles": "CC1(C)CC(=O)C(C=NCC(O)c2ccccc2)=C(O)C1", "note": "(stereo not given)", "inhibition": "4.37% (inactive)"}
{"smiles": "Cc1ccccc1C(=O)c1ccc2c(c1)n(C)c(=O)n2C", "inhibition": "5.65% (inactive)"}
{"smiles": "COC(=O)C(NC(C)=O)(Nc1ccc(Br)cc1)C(=O)OC", "inhibition": "18.2% (inactive)"}
{"smiles": "CCOC(=O)CSc1nc(N)c(C#N)c(-c2ccc(OC)cc2)c1C#N", "inhibition": "24.7% (inactive)"}
{"smiles": "COc1cccc(/C(O)=C2/C(=O)C(=O)N(CCCN(C)C)C2c2cccc(Cl)c2)c1", "note": "(stereo not given)", "inhibition": "11.3% (inactive)"}
{"smiles": "O=C(O)CC(NCc1ccco1)C(=O)OCC1CCCO1", "note": "(stereo not given)", "inhibition": "5.26% (inactive)"}
{"smiles": "CNc1oc(-c2ccc(Cl)cc2)nc1C#N", "inhibition": "6.04% (inactive)"}
{"smiles": "O=C(O)CCCC(=O)Nc1ccn(-c2ccccc2)n1", "inhibition": "20.3% (inactive)"}
{"smiles": "CCOC(=O)C1=C(C)N=C2SC(C)C(=O)N2C1c1ccc(OC(C)=O)c(OC)c1", "note": "(stereo not given)", "inhibition": "-4.59% (inactive)"}
{"smiles": "CCOc1cccc(-c2nn3c(-c4ccco4)nnc3s2)c1", "inhibition": "-4.27% (inactive)"}
{"smiles": "COc1ccc(/C(O)=C2/C(=O)C(=O)N(c3ncccn3)C2c2ccc(OC)c(OC)c2)cc1", "note": "(stereo not given)", "inhibition": "0.671% (inactive)"}
{"smiles": "COc1cccc2c(=O)c(SC(F)(F)C(F)C(F)(F)F)c(C)[nH]c12", "note": "(stereo not given)", "inhibition": "-2.91% (inactive)"}
{"smiles": "COc1ccccc1N(O)C1CC(=O)N(c2ccc(F)cc2)C1=O", "note": "(stereo not given)", "inhibition": "13.4% (inactive)"}
{"smiles": "CC1CN(C2CCN(S(=O)(=O)c3ccccc3)CC2)CC(C)O1", "note": "(stereo not given)", "inhibition": "4.37% (inactive)"}
{"smiles": "CC(C)OC(=O)c1nn2c(C(F)(F)F)cc(-c3ccc(Br)o3)nc2c1Br", "inhibition": "-9.7% (inactive)"}
{"smiles": "O=S(=O)(c1ccc(Cl)cc1)N1CCC(N2CCCCCC2)CC1", "inhibition": "11% (inactive)"}
{"smiles": "CCCCNC(=O)N1CCOCCOCCN(C(=O)NCCCC)CCOCCOCC1", "inhibition": "3.97% (inactive)"}
{"smiles": "C=CCc1c(C)c(C#N)c2nc3ccccc3n2c1N1CCN(C)CC1", "inhibition": "-15% (inactive)"}
{"smiles": "COc1ccc(C2=Nn3c(nnc3-c3ccccn3)SC2)cc1", "inhibition": "-4.27% (inactive)"}
{"smiles": "COC(=O)c1nn2c(C(F)(F)F)cc(-c3ccc(Br)o3)nc2c1Br", "inhibition": "-2.07% (inactive)"}
{"smiles": "Cc1cc(C)nc(N(C#N)CC(=O)N(c2ccccc2)C(C)C)n1", "inhibition": "-11% (inactive)"}
{"smiles": "CC1(C)CC(N(Cc2ccco2)C(=O)Cc2ccccc2)CCO1", "note": "(stereo not given)", "inhibition": "3.5% (inactive)"}
{"smiles": "O=C(c1ccc(=O)oc1)N1CCOCC1", "inhibition": "-6.59% (inactive)"}
{"smiles": "CCOC(=O)C1CCCN(c2nc3ccccc3nc2C(C#N)C(=O)OCCOC)C1", "note": "(stereo not given)", "inhibition": "4.72% (inactive)"}
{"smiles": "COC(=O)CSc1nc(N)c2c3c(sc2n1)CCCC3", "inhibition": "4.37% (inactive)"}
{"smiles": "Cc1c(C(Nc2ccccn2)c2ccccc2)c(=O)n(-c2ccccc2)n1C", "note": "(stereo not given)", "inhibition": "-9.7% (inactive)"}
{"smiles": "CSc1nc(N)nc(SCC(=O)OC(C)C)c1C#N", "inhibition": "0.671% (inactive)"}
{"smiles": "CCOC(=O)c1c(CNCCN(CC)CC)n(C)c2cc(Br)c(OC)cc12", "inhibition": "1.75% (inactive)"}
{"smiles": "COc1ccc(/C(O)=C2/C(=O)C(=O)N(CCCN(C)C)C2c2ccccc2)cc1OC", "note": "(stereo not given)", "inhibition": "9.39% (inactive)"}
{"smiles": "Nc1nnc(CSc2ccc(Cl)cc2)s1", "inhibition": "-7.86% (inactive)"}
{"smiles": "Fc1ccc2[nH]c3c(N4CCN(C5CCCCC5)CC4)ncnc3c2c1", "inhibition": "-6.48% (inactive)"}
{"smiles": "COC(=O)C(NC(C)=O)(Nc1ccccc1)C(=O)OC", "inhibition": "18.2% (inactive)"}
{"smiles": "CN(C)C/C(Cl)=C(\\Cl)c1ccccc1", "inhibition": "4.25% (inactive)"}
{"smiles": "Cc1[nH]c2ccc3c(ncn3CCC#N)c2c1C", "inhibition": "18.2% (inactive)"}
